# Experimental data from PMC7862700, “An all-to-all approach to the identification of sequence-specific readers for epigenetic DNA modifications on cytosine”.
# Columns and labels:
# Experiment in all cases: DAPPL (digital affinity profiling via proximity ligation, sequencing); 10 mM Tris-HCl pH 7.5, 50 mM NaCl, 1 mM DTT, 4% glycerol, room temperature, 30 min; GST-TFs on glutathione beads, 16-mer random dsDNA library, 0.1% formaldehyde crosslink after washing; high values mean tight binding
# [1] = target: T1, FLI1 (Homo sapiens, UniProt Q01543 1-452); details: protein: recombinant; tags: N-terminal GST; dsDNA, one strand shown
# T1 sequence: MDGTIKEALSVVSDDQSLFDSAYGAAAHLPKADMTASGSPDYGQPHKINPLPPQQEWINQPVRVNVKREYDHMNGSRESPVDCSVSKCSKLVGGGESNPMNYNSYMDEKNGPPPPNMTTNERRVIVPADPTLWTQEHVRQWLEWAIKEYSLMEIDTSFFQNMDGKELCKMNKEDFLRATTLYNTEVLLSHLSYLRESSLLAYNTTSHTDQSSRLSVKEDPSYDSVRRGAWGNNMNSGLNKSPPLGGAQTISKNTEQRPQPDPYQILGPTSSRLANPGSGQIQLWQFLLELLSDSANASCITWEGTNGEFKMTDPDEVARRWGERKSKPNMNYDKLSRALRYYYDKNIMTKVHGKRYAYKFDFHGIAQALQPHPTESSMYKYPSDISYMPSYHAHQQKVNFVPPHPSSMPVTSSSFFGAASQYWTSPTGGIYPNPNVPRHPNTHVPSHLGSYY
# Procedure, shortened: (§1)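 Each value of binding signal is a hexamer's read frequency for a factor divided by the same hexamer's frequency in the tag-only sample. Barcoded, bead-captured GST fusions of human transcription factors made in yeast were pooled with that sample and incubated with 200 nmole of a random double-stranded 16-mer DNA library in Tris/NaCl/DTT/glycerol buffer at room temperature for 30 min. Washing, 0.1% formaldehyde crosslinking, proximity ligation, PCR and Illumina NextSeq500 sequencing followed.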
# [2] = target: T2, ELK1 (Homo sapiens, UniProt P19419 1-428); details: protein: recombinant; tags: N-terminal GST; dsDNA, one strand shown
# T2 sequence: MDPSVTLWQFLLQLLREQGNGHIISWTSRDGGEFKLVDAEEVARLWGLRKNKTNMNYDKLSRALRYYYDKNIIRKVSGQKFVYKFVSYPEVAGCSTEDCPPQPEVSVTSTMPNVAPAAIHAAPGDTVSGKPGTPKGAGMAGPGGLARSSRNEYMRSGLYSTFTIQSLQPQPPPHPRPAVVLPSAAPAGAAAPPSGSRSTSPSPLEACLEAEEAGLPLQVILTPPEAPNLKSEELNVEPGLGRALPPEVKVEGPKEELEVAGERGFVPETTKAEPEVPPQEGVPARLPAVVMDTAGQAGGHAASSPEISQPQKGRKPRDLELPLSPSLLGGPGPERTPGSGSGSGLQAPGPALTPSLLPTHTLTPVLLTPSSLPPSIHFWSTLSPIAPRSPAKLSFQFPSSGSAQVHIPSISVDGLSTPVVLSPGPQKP
# Procedure, shortened: as §1
# [3] = target: T3, GABPA (Homo sapiens, UniProt Q06546 1-454); details: protein: recombinant; tags: N-terminal GST; dsDNA, one strand shown
# T3 sequence: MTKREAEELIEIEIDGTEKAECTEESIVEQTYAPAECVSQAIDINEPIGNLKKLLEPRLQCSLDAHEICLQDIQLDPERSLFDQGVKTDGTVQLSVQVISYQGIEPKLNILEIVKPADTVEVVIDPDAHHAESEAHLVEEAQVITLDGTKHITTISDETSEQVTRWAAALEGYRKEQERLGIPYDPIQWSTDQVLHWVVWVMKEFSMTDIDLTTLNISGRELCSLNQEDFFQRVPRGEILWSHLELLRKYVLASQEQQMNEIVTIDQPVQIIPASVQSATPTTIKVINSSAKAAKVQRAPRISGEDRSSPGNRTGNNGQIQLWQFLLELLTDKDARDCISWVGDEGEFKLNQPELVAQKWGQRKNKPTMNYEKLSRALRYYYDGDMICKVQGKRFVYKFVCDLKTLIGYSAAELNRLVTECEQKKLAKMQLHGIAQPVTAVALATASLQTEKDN
# Procedure, shortened: as §1
# [4] = target: T4, ERG (Homo sapiens, UniProt P11308 1-479); details: protein: recombinant; tags: N-terminal GST; dsDNA, one strand shown
# T4 sequence: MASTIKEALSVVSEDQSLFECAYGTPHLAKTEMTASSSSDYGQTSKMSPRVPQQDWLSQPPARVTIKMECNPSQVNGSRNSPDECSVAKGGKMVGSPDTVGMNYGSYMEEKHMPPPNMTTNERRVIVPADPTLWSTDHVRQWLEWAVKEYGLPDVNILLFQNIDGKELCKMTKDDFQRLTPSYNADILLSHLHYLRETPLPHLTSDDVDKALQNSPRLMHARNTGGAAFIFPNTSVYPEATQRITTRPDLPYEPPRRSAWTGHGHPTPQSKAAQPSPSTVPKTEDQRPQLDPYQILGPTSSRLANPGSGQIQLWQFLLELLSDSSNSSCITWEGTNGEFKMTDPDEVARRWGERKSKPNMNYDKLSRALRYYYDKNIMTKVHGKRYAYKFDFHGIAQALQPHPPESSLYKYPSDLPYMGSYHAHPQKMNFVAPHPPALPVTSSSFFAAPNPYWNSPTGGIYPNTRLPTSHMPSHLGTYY
# Procedure, shortened: as §1
# [5] = target: ELF1 (Homo sapiens, UniProt P32519 1-619); details: protein: recombinant; tags: N-terminal GST; dsDNA, one strand shown
# ELF1, sequence (P32519 whole entry): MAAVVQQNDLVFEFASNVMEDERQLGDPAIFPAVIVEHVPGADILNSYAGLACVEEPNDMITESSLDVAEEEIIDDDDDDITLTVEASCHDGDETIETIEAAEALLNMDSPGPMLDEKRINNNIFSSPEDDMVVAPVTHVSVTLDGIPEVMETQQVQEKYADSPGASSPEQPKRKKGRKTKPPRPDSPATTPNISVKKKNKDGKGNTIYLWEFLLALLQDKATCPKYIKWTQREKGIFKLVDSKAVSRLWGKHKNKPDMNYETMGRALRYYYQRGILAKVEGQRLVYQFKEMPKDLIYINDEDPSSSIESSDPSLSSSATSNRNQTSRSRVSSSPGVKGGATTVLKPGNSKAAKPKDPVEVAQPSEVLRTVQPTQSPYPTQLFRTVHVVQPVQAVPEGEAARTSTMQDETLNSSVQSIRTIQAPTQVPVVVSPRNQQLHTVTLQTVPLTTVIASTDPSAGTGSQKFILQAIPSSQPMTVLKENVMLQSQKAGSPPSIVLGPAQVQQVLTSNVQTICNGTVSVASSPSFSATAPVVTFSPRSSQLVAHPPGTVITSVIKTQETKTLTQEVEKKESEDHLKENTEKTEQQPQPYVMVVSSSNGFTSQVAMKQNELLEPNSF
# Procedure, shortened: as §1
# [6] = target: T5, EHF (Homo sapiens, UniProt Q9NZC4 1-300); details: protein: recombinant; tags: N-terminal GST; dsDNA, one strand shown
# T5 sequence: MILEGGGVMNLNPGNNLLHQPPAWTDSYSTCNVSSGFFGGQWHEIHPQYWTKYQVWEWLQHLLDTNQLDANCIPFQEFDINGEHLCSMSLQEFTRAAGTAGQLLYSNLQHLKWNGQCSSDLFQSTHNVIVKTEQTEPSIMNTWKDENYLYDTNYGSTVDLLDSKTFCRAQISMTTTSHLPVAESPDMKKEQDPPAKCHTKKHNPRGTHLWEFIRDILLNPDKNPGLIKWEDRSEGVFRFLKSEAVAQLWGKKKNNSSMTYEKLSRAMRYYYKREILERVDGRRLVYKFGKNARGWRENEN
# Procedure, shortened: as §1
# [7] = target: SPI1 (Homo sapiens, UniProt P17947 1-270); details: protein: recombinant; tags: N-terminal GST; dsDNA, one strand shown
# Procedure, shortened: as §1
# [8] = target: SPIB (Homo sapiens, UniProt Q01892 1-262); details: protein: recombinant; tags: N-terminal GST; dsDNA, one strand shown
# SPIB, sequence (Q01892 whole entry): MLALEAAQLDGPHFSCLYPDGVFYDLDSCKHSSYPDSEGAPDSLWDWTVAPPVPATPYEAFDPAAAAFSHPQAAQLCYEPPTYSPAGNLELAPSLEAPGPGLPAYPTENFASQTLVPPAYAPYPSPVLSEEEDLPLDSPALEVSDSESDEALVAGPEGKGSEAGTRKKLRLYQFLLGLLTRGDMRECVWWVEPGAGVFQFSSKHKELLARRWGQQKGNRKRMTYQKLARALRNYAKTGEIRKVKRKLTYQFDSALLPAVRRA
# Procedure, shortened: as §1
# [9] = target: T6, ELK3 (Homo sapiens, UniProt P41970 1-407); details: protein: recombinant; tags: N-terminal GST; dsDNA, one strand shown
# T6 sequence: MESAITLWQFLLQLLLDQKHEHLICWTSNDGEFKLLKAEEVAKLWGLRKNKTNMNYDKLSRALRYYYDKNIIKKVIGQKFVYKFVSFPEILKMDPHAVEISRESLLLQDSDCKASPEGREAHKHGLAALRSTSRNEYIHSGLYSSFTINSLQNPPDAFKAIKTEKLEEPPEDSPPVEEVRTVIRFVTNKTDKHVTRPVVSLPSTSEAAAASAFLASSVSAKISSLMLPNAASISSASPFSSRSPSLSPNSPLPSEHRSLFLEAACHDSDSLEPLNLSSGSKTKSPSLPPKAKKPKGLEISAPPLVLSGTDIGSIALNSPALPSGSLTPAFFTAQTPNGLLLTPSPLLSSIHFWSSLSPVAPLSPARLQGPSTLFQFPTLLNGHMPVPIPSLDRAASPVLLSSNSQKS
# Procedure, shortened: as §1
# [10] = target: T7, FEV (Homo sapiens, UniProt Q99581 1-238); details: protein: recombinant; tags: N-terminal GST; dsDNA, one strand shown
# T7 sequence: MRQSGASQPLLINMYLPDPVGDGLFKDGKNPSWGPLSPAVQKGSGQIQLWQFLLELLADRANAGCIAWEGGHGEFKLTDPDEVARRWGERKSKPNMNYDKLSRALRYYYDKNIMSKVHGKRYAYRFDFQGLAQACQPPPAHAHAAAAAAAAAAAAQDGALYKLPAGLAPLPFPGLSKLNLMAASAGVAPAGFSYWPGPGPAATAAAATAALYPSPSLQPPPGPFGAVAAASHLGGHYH
# Procedure, shortened: as §1
# [11] = target: ETV5 (Homo sapiens, UniProt P41161 1-510); details: protein: recombinant; tags: N-terminal GST; dsDNA, one strand shown
# ETV5, sequence (P41161 whole entry): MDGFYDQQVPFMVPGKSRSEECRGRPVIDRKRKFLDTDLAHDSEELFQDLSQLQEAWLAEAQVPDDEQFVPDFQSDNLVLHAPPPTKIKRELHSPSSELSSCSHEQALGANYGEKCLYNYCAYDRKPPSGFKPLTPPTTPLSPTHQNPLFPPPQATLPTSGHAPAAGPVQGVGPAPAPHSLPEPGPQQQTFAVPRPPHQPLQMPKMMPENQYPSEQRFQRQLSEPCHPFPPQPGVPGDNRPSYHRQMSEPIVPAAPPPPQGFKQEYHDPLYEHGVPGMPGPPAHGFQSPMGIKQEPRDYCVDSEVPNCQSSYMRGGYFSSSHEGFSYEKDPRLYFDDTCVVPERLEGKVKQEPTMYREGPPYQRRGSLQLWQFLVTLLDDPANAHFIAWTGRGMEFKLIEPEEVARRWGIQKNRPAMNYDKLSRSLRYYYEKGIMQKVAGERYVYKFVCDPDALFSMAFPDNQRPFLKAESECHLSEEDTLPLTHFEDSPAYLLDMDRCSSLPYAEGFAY
# Procedure, shortened: as §1
# [12] = target: HSF1 (Homo sapiens, UniProt Q00613 1-529); details: protein: recombinant; tags: N-terminal GST; chain copies: 3; dsDNA, one strand shown
# HSF1, sequence (Q00613 whole entry): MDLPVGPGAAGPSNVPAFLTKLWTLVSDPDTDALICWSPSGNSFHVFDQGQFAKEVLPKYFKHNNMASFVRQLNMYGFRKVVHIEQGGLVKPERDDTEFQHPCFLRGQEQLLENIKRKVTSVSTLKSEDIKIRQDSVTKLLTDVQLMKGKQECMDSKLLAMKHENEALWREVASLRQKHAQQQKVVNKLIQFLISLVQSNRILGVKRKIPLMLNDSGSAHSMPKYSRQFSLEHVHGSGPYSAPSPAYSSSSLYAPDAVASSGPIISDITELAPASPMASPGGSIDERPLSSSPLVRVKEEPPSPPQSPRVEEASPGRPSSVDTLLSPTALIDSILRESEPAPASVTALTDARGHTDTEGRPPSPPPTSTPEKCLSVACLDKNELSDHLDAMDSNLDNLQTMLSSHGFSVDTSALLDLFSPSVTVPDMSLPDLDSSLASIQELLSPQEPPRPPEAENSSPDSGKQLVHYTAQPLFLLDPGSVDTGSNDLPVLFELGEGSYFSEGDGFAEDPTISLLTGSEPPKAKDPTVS
# Procedure, shortened: as §1
# [13] = target: T8, SPIC (Homo sapiens, UniProt Q8N5J4 1-248); details: protein: recombinant; tags: N-terminal GST; dsDNA, one strand shown
# T8 sequence: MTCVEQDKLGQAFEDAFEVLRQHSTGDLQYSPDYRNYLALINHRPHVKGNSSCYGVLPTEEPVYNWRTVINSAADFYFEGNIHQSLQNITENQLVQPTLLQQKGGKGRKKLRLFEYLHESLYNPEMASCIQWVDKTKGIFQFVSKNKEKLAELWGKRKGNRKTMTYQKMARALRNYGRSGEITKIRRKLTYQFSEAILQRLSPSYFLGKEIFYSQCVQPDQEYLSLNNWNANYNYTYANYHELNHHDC
# Procedure, shortened: as §1
# [14] = target: ELF4 (Homo sapiens, UniProt Q99607 1-663); details: protein: recombinant; tags: N-terminal GST; dsDNA, one strand shown
# ELF4, sequence (Q99607 whole entry): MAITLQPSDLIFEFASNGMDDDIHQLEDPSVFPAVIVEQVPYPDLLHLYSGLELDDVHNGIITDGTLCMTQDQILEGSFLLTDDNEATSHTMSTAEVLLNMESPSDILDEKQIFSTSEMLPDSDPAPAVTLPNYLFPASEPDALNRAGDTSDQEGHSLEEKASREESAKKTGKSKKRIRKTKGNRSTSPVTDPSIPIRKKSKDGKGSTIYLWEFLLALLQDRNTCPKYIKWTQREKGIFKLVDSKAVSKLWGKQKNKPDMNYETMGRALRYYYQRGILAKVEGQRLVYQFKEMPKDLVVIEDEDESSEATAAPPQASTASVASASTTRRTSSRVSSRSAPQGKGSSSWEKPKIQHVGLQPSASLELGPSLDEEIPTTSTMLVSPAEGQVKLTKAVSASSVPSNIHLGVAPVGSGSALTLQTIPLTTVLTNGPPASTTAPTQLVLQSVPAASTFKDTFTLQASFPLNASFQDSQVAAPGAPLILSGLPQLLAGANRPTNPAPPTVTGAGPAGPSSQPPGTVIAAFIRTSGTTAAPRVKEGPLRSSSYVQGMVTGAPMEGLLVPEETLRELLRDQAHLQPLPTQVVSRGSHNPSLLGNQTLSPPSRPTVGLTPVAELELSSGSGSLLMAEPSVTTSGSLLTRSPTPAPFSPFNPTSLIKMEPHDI
# Procedure, shortened: as §1
# [15] = target: T9, ELK4 (Homo sapiens, UniProt P28324-2 1-405); details: protein: recombinant; tags: N-terminal GST; dsDNA, one strand shown
# T9 sequence: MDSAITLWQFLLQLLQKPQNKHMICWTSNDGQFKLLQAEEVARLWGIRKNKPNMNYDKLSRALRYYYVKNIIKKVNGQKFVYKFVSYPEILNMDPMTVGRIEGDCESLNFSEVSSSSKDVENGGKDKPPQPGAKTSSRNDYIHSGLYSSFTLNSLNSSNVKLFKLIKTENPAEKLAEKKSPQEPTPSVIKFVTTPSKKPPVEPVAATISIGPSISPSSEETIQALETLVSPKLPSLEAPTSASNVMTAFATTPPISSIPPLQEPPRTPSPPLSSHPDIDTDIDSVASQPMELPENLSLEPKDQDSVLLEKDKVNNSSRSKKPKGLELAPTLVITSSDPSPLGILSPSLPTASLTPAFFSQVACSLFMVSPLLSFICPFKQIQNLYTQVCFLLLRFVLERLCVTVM
# Procedure, shortened: as §1
# [16] = target: T10, ETV2 (Homo sapiens, UniProt O00321 1-342); details: protein: recombinant; tags: N-terminal GST; dsDNA, one strand shown
# T10 sequence: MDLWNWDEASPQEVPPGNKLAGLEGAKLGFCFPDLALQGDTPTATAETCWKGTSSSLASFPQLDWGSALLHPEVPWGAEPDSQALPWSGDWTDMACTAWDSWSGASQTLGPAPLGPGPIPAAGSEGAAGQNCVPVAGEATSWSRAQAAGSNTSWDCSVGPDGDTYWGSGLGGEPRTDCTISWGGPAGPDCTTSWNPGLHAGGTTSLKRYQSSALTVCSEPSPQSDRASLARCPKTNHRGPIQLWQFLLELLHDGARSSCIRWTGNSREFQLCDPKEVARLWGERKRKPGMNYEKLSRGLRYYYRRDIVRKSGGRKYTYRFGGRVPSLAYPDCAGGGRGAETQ
# Procedure, shortened: as §1
# [17] = target: T11, ELF3 (Homo sapiens, UniProt P78545 1-371); details: protein: recombinant; tags: N-terminal GST; dsDNA, one strand shown
# T11 sequence: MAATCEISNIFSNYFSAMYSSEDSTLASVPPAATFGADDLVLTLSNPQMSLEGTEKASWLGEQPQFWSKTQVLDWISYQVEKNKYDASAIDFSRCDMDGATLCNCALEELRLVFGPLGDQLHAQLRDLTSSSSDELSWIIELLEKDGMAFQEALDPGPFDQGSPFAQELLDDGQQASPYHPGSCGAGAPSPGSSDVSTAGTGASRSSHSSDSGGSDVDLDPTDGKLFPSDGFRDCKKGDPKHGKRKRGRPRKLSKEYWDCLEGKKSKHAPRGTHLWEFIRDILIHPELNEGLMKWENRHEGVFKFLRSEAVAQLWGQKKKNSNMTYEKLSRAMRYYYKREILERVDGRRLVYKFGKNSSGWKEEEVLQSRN
# Procedure, shortened: as §1
# [18] = target: ETV1 (Homo sapiens, UniProt P50549 1-477); details: protein: recombinant; tags: N-terminal GST; dsDNA, one strand shown
# ETV1, sequence (P50549 whole entry): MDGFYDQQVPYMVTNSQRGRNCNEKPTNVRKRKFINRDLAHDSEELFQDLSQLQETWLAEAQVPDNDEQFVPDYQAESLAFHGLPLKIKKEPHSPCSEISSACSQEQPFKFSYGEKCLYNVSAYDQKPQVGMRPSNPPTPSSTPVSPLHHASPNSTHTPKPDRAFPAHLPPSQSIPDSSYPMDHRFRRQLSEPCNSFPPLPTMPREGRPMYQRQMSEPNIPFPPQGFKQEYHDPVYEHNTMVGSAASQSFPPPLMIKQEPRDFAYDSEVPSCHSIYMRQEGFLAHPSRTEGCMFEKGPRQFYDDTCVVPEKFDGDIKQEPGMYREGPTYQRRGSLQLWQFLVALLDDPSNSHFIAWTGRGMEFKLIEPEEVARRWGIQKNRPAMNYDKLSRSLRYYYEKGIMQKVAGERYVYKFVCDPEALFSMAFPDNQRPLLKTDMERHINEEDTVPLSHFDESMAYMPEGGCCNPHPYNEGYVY
# Procedure, shortened: as §1
sequence,measurement,setting,value
TCTGAC,binding signal,[1],"1.26 fold enrichment (6-mer frequency, TF over GST control)"
same,binding signal,[2],"1.19 fold enrichment (6-mer frequency, TF over GST control)"
same,binding signal,[3],"1.24 fold enrichment (6-mer frequency, TF over GST control)"
same,binding signal,[4],"1.16 fold enrichment (6-mer frequency, TF over GST control)"
same,binding signal,[5],"1.28 fold enrichment (6-mer frequency, TF over GST control)"
same,binding signal,[6],"1.3 fold enrichment (6-mer frequency, TF over GST control)"
same,binding signal,[7],"1.09 fold enrichment (6-mer frequency, TF over GST control)"
same,binding signal,[8],"1.25 fold enrichment (6-mer frequency, TF over GST control)"
same,binding signal,[9],"1.24 fold enrichment (6-mer frequency, TF over GST control)"
same,binding signal,[10],"1.15 fold enrichment (6-mer frequency, TF over GST control)"
same,binding signal,[11],"1.15 fold enrichment (6-mer frequency, TF over GST control)"
same,binding signal,[12],"1.07 fold enrichment (6-mer frequency, TF over GST control)"
same,binding signal,[13],"1.04 fold enrichment (6-mer frequency, TF over GST control)"
same,binding signal,[14],"1.35 fold enrichment (6-mer frequency, TF over GST control)"
same,binding signal,[15],"1.25 fold enrichment (6-mer frequency, TF over GST control)"
same,binding signal,[16],"1.16 fold enrichment (6-mer frequency, TF over GST control)"
same,binding signal,[17],"1.18 fold enrichment (6-mer frequency, TF over GST control)"
same,binding signal,[18],"1.3 fold enrichment (6-mer frequency, TF over GST control)"
